In the library only some 7% were active in any assay of this set; here they are far more common.
DRD3 antagonist = D3 dopamine receptor (human) antagonism. P35462. D3R cells, DiscoveRx beta-arrestin luminescence, antagonist mode; active compounds read low. max response, negative = inhibition, %. 360,000 tested, 2.5% active. AID 652054; in the data active = max response below about -50%; inconclusive = no clear call, values can overlap the other calls
Target sequence (P35462 whole entry, looked up): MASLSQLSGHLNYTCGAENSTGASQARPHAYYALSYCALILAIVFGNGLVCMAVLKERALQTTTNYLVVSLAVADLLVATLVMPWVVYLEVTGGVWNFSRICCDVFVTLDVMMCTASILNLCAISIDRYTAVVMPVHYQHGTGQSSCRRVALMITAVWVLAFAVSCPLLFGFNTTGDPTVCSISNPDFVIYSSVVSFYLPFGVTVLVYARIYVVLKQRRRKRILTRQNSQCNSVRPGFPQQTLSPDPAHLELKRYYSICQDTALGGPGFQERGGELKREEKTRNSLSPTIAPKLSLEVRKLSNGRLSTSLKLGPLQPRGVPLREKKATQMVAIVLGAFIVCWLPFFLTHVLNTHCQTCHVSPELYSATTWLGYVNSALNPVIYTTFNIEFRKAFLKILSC
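Cells plated overnight at 1500 cells/well, then exposed to library compounds with dopamine controls for 90 minutes at 37 degrees C. DiscoveRx reagent added for 30–60 minutes at room temperature; luminescence read, quantitative HTS format.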
S2 tox = reduces viability in counter-screen for ATXN expression inhibitors | S2 cells (HEK-293 line with an ATXN2-luciferase reporter) viability, CellTiter-Fluor protease fluorescence, 24 h | Potency, µM (titrated, usually from 56.7 µM), hits mostly cytotoxic | 400,000 tested, 0.49% active | AID 651635; note: nearly all actives have a fitted effect of over 40% in size
IL1B secr inh = blocks inflammasome-driven IL-1 beta release; activity change, % at 57.5 µM; 360,000 tested, 4.7% active; AID 743279; THP-1 LPS/ATP IL-1B secretion, AlphaLISA, 16 h; active compounds read low; in the data active = activity change below about -50%; inconclusive = mostly about -30% to -49%
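Secreted IL-1B measured by AlphaLISA bead assay after 16 h compound exposure of THP-1 cells; compounds (final up to 57.5 uM) added 1 h before LPS (250 ng/mL) and ATP (1.25 mM) stimulation; lower signal means less secretion.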
a7 integrin act = activates integrin-mediated alleviation for muscular dystrophy | alpha7betagal myoblasts, beta-gal FDG fluorescence, 48 h | Potency, µM (series often up to 38.3 µM), most hits filed as activators | 350,000 tested, 0.064% active | AID 624291; note: nearly all actives have a fitted effect of over 60% in size
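Alpha7betagal+/- myoblasts (passage 13) were plated 16-24 hr, then exposed to compounds (1:260 dilution of DMSO stock) for 48 hours at 37C. After MPER lysis, β-galactosidase reporter activity was read as FDG fluorescence (ex 480/em 540) after 30 minutes.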
D3 ag = D3 dopamine receptor (human) agonism; D3R DiscoveRx beta-arrestin cells, luminescence, 90 min; max activation, %; 410,000 tested, 0.58% active; AID 652048; in the data active = max activation above about 30%
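Agonist mode: compounds and dopamine controls were applied to plated cells for 90 min at 37 degrees C after an overnight attachment at 1500 cells/well. Luminescent read-out followed 30 - 60 minutes at room temperature with DiscoveRx detection reagent.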
ATXN2 expr inh = reduces ATXN2 reporter expression in HEK-293 cells | HEK-293 ATXN2-luciferase reporter, luminescence, 24 h | Potency, µM (highest dose often 57 µM), hits mostly inhibitors | 360,000 tested, 0.72% active | AID 1745845; note: nearly all actives have a fitted effect of over 55% in size
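qHTS (up to 57 uM final) was run with 24 h compound exposure of reporter cells at 37 °C. Each well was multiplexed: SteadyGlo luminescence measured ATXN2-luciferase expression after a fluorogenic Gly-Phe-AFC viability readout (25 uM final).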
Numbers stand for hits; . = inactive; ? = inconclusive; / = not tested or not shown; ! = not confirmed by another sample; [ ] = another dose, or the depositor's remark. Unless noted, calls come from the whole dose curve; as a rule, active = well fitted curve in the direction sought with a large enough effect; inconclusive = small, poorly fitted or top-dose-only effect, or another doubt; inactive = no such curve, though single readings can be large; an effect the other way counts as inactive or inconclusive.

SMILES	DRD3 antagonist	S2 tox	IL1B secr inh	a7 integrin act	D3 ag	ATXN2 expr inh
CC(C)CC(NC(=O)C1CCCN1C(=O)OC(C)(C)C)C(=O)NCC(N)=O (stereo not drawn)	-58.5	.	.	.	.	.
O=C(CCSCCC(=O)Nc1ccccc1F)Nc1ccccc1F	.	.	.	.	.	.
CCOC(CNCc1cc(C)c2[nH]c3ccccc3c2c1C)OCC	.	.	-95.6	.	.	?
CCCc1cc(N2CCCC(C(=O)Nc3cc(Cl)ccc3OC)C2)n2ncnc2n1 (stereo not drawn)	.	.	.	.[7.66 µM]	.	.
CC(C)c1cc(C(C)C)c(S(=O)(=O)N2CCNCC2)c(C(C)C)c1	.	.	-81	.	.	.
Cc1ccc(NS(=O)(=O)c2cccc(C(=O)NCc3ccccn3)c2)cc1	.	.	.	.	.	.
COc1cc(OC)cc(C(=O)N[C@@H](CCSC)c2nc3ccccc3[nH]2)c1	-56	.	.	.	.	/
CC(=O)c1ccc(OCC(O)CN2CCN(CCN3C(=O)c4cccc5cccc(c45)C3=O)CC2)cc1 (stereo not drawn)	.	?	-73	.	.	?
COc1ccc2c(c1)CCc1c(C(=O)NCCc3ccc(OC)c(OC)c3)noc1-2	.	.	.	.	.	.
CCOC(=O)C(c1ccccc1)C(Nc1ccc(Cl)c(Cl)c1)c1ccccn1 (stereo not drawn)	.	.	.	.	.	.
CCCC(=O)NC(c1cccs1)c1cc([N+](=O)[O-])c2cccnc2c1O (stereo not drawn)	?	?	?	.	.	?
CCc1ccc(NC(=O)c2cc(S(=O)(=O)N3CCCCC3)c[nH]2)cc1	/	.	/	/	.	.
O=C(Nc1ccccc1Cl)Nc1ccnn1C1CCN(C(=O)c2cscn2)CC1	.	.	.	.	.	.
O=S(=O)(NCCCN1CCN(c2ccccc2F)CC1)c1cccc2cccnc12	-96.4	.	.	.	.	.
CC(C)[C@H](NC(=O)OCc1ccccc1)C(=O)NC(C=O)Cc1ccccc1 (stereo partly drawn)	.	.	.	/	.	.
Fc1ccc(C[n+]2csc3ccccc32)cc1	.	?	-115.2	.	.	.
CC(=O)c1ccc(OC2(C)CCN(Cc3ccc4ccccc4c3)C2)cc1 (stereo not drawn)	.	.	.	/	.	.
O=C(CN1C(=O)c2cccnc2Oc2ccc(Cl)cc21)NC1CCCC1	.	.	.	.	.	.
Cn1c(=O)cc(SCC(=O)NCc2ccc(F)cc2)c2cc(Cl)ccc21	/	.	/	/	.	.
O=C1c2cccc3c2N(CCC3)C(=O)C1(F)c1ccccc1 (stereo not drawn)	.	.	.	.	.	.
CC1=NOC(=O)/C1=C\c1ccc(-c2cc(Cl)ccc2Cl)o1	-63	.	-55	.	.	.
O=S(=O)(CC(CN1CCCC1)N1CCCC1)c1ccc2ccccc2c1 (stereo not drawn)	?	11µM	-107	.[7.66 µM]	.	.
O=C(/C=C/c1ccccc1)NC(=S)NNC(=O)c1ccco1	.	.	.	.	.	.
Cc1cc(/C=C\c2ccccc2)nc2ccccc12	.	.	-52.3	.	.	.
Cc1cccc(NC(=S)NCCSc2ccc(Cl)cc2)c1	.	.	-105	.	.	.
SMILES	DRD3 antagonist	S2 tox	IL1B secr inh	a7 integrin act	D3 ag	ATXN2 expr inh
Cc1nc2ccccc2c(=O)n1/N=C/C=C/c1ccccc1	.	.	.	.	.	.
CCOC(=O)c1c(NC(=O)CSc2nnc3c(n2)[nH]c2ccccc23)sc2c1CCN(C)C2	-60	.	.	.	.	.
Clc1ccc2nc(CN3CCCc4ccccc43)cn2c1	.	.	-78.4	.	.	.
Cc1cccc(C)c1NC(=O)c1cnn(-c2ccccc2)c1C	.	.	-62	.	.	.
CCCC(=O)NC(c1ccccc1)c1ccc2cccnc2c1O (stereo not drawn)	?	.	.	.	31	14µM
CC(C)(C)C1CCC(=NNc2ccc(S(N)(=O)=O)cc2[N+](=O)[O-])CC1 (stereo not drawn)	.	.	-87	.	.	.
CC(C)(C)c1ccc(-c2nc(C#N)c(N3CCC(C(N)=O)CC3)o2)cc1	.	.	-94	.	.	.
COc1cc(C2C(C(=O)c3ccc(C)o3)=C(O)C(=O)N2c2cc(C)on2)cc(Br)c1O (stereo not drawn)	-57	.	.	.	.	.
O=C(Nc1ccccc1F)c1ccc(CN2CCc3ccccc3C2)cc1	.	.	.	.	.	.
COc1ccccc1C(=O)NCC(=O)N=Nc1c(O)n(C(C)C)c2ccccc12	-59	.	.	11µM	.	/
CC(C)(C)NC[C@H](O)COc1nsnc1N1CCOCC1	-54!	.	.	/	.	.
COc1ccc(N2CCN(S(=O)(=O)CCNC(=O)COc3ccccc3OC)CC2)cc1	.	.	.	.	.	.
CCCC[C@@H](CNC)NC[C@H](NCCCCC1CCCCC1)C(C)C	.	?	?	.	.	25µM
COc1ccc(/C=N/NC(=O)c2ccc(O)cc2O)cc1CSc1ccccn1	.	.	.	.	.	.
COc1cccc(C(=O)NC2CCCN(C3Cc4ccccc4C3)C2)c1OC (stereo not drawn)	-92.6	.	.	.	.	.
Fc1ccccc1Cn1c(-c2ccccc2)nc2ccccc21	/	32µM	/	/	.	?
Cc1cc(O)ccc1Nc1nc(-c2cccnc2)cs1	.	.	.	.	.	.
CCCCN(CC)CCNC(=O)c1cc2c(=O)[nH]c3ccccc3c2s1	-54.2	?	/	.	.	.
O=C(NC(c1ccc(F)cc1)c1ccc2ccccc2n1)C1CCN(Cc2ccc3ccccc3n2)CC1 (stereo not drawn)	-53	?	.	/	.	.
CCN(CC)c1ccc(/C=C2\SC(=O)N(C(C)C)C2=O)o1	?	?	-99	.	.	.
CCCCN(CCCC)c1nc2ccccc2nc1C(C#N)C(=O)NCCCOC (stereo not drawn)	.	.	.	.	.	.
COc1ccc(/C=C/C(=O)c2ccccc2)cc1COc1ccc(F)cc1	.	?	-52	.	.	?
C/C(=N\Nc1cc(N2CCOCC2)nc(C)n1)c1ccc(F)cc1	.	.	?	.	.	?
O=C(COC(=O)c1ccc(Cl)c(S(=O)(=O)N2CCOCC2)c1)Nc1ccc2[nH]c(=O)[nH]c2c1	.	.	.	.	.	.
C=CCNc1nc(NCc2cccc(OC)c2)c2sc(-c3ccccc3)cc2n1	.	?	-108	/	.	?
CCC(Sc1nc2cc(OC)c(OC)cc2c(=O)n1CCc1ccc(S(N)(=O)=O)cc1)C(=O)NCCOC (stereo not drawn)	.	.	.	.	.	.
O=C(Nc1cc(Cl)cc(Cl)c1)c1cc(S(=O)(=O)N2CCC3(CC2)OCCO3)ccc1F	/	?	/	/	.	?
N#Cc1ccccc1Sc1ccccc1N	.	.	.	.[7.66 µM]	.	.
Cc1ccc(NC(=O)c2cccc(Oc3ccc([N+](=O)[O-])cc3)c2)c(C(=O)O)c1	.	/	.	.	.	/
Cc1ccc(OCC(=O)NC(=S)Nc2ccc(Br)c(C)n2)cc1	.	.	.	?	.	.
